Assay outcomes as filed in PubChem.
FECH inh: inhibitors of human ferrochelatase; P22830; purified FECH, Ni-mesoporphyrin absorbance 550 nm; calls only at 10 µM (by protocol); hit rate 3.3% among 20,000; AID 1671448;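 active = enzyme reaction rate more than 3 SD below the solvent-only control wells on the same plate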;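 also: lower slope than DMSO wells means FECH inhibition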
Target sequence (P22830 whole entry, looked up): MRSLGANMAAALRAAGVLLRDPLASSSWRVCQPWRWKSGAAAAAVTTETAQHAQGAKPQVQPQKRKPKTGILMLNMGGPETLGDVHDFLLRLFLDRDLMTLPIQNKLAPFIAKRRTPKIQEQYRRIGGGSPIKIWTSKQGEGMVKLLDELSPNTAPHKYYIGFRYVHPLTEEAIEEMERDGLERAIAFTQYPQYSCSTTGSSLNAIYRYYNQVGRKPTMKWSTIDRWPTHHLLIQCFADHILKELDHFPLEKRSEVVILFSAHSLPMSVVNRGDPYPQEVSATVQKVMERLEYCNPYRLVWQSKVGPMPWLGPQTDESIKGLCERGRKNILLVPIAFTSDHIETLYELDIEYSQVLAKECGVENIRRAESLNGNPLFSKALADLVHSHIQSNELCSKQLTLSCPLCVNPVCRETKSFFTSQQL
Calls only; . = inactive; + = active, no number. Shown is part of a subset that was picked to be rich in hits.

SMILES	FECH inh
O=c1cc(CN2CCOCC2)nc2nc(NCc3ccccc3)[nH]n12	.
COc1ccccc1N(Cc1nc2nc(C)cc(C)n2n1)C(=O)c1cccc(Cl)c1	.
COc1cccc(S(=O)(=O)N2CCN(Cc3nc4cccnc4n3-c3cccc(C)c3)CC2)c1	.
CC(=O)Nc1ccc(C)cc1S(=O)(=O)NCCn1c(C(F)(F)F)nc2cccnc21	.
CCc1ccc(NS(=O)(=O)c2ccc3c(c2)C(=O)NC3)cc1	.
CN(CCCNC(=O)CC1CCN(S(=O)(=O)c2ccccc2)CC1)C1CCCCC1	.
CC(C)(C)c1ccc(C(=O)NCCn2c(-c3ccccc3)nc3cccnc32)cc1	.
Cn1c(CNS(=O)(=O)c2ccc(Cl)cc2)nc2cccnc21	.
Cc1cc(=O)oc2cc(NC(=O)C3CCN(c4ncnc5c4nc4n5CCCCC4)CC3)ccc12	.
CC(C)c1ccc2c(c1)-c1ccccc1S(=O)(=O)N2CC(=O)Nc1cccc(F)c1	+
Cc1ccc(-c2nc3cccnc3n2CCNS(=O)(=O)c2ccc(Cl)cc2)cc1	.
CCc1cc(C(C)NCC(=O)Nc2ccc(Cl)c(OC)c2)on1 (stereo not given)	.
O=C(c1cc(CN2CCOCC2)on1)N1CC(Oc2ccc(F)cc2)C1	.
Clc1nc(-c2ccccc2CN2CCOCC2)ns1	.
Cc1nnc(SCC(=O)NC(c2ccc(Cl)cc2)c2cccnc2)s1 (stereo not given)	.
COc1ccc(CNC(=O)C2CCCN2S(=O)(=O)c2ccc3c(c2)CCCC(=O)N3)cc1 (stereo not given)	.
COc1ccc(NC(=O)CN2CCN(Cc3cccc(C)c3)S2(=O)=O)cc1Cl	+
CN(CCNC(=O)C1CCN(c2ncnc3c2nc2n3CCCCC2)CC1)Cc1ccccc1	+
COc1ccc(CNc2nc3nc(CN4CCc5ccccc5C4)cc(=O)n3[nH]2)cc1	+
COc1ccc(C2C=C(c3ccc(Cl)cc3)Nc3nc(NC(=O)c4ccccc4OC)nn32)cc1 (stereo not given)	.
Cc1ccc(NCc2cc(=O)n3[nH]c(-c4ccccc4C)nc3n2)cc1Cl	.
Cc1nc(CN(C)Cc2cccc(C(=O)Nc3cccnc3)c2)cs1	.
Cc1ccc(NC(=O)CN2CCN(Cc3ccccc3)S2(=O)=O)cc1C	.
CCCn1c(CNS(=O)(=O)c2ccc(CC(C)C)cc2)nc2cccnc21	+
CCCC(=O)Nc1cc(C)nn1-c1ncnc2c1cnn2-c1ccc(C)cc1C	.
SMILES	FECH inh
CCCn1cnc2nc(CSc3ccccc3NC(=O)c3ccccc3)cc(=O)n21	.
Cc1cc2c(cc1S(=O)(=O)N1CCCC1C(=O)N1CCCCCC1)OCC(=O)N2 (stereo not given)	.
CC(C(=O)O)n1cc(-c2ncc[nH]2)c2ccccc21 (stereo not given)	.
O=C(CN1C(=O)C2CCCC2=Nc2ccccc21)NCc1ccccc1 (stereo not given)	.
CN1C(=O)c2ccccc2Sc2cc(-c3noc(-c4ccc(Br)o4)n3)ccc21	.
O=C(CN1CCCN(Cc2cccc(Cl)c2)S1(=O)=O)Nc1cccc(Cl)c1	.
Cc1ccc2cc(-c3noc(CCC(=O)N4CCC(C)CC4)n3)c(=O)[nH]c2c1	.
Cc1cc(C)n2nc(CN(C(=O)c3ccc(F)cc3)c3cccc(Cl)c3)nc2n1	.
Cc1cccc(-n2c(CN3CCN(S(=O)(=O)c4ccc(C)c(C)c4)CC3)nc3cccnc32)c1	.
CCN1CCN(c2nc(C)c3cc4c(cc3n2)CCC4)CC1	.
O=C(NCc1ccccc1)C1CCN(c2ncnc3c2nc2n3CCCCC2)CC1	.
O=c1cc(CN2CCc3ccccc3C2)nc2nc(NCc3ccc(Cl)cc3)[nH]n12	+
O=C(CN1CCCN(Cc2ccc(Cl)cc2)S1(=O)=O)Nc1ccc(F)c(Cl)c1	.
Cc1cc(C)cc(CCC(=O)N2CCC(NS(C)(=O)=O)CC2)c1	.
CCN(C(=O)CSCc1nc(-c2ccccc2)no1)c1ccccc1	.
Cc1ccc(-c2nc(C)cc(OCC(=O)Nc3cc(C)ccc3C)n2)cc1	.
CCc1c(C)nc2ncnn2c1Sc1ccc(NC(=O)Cc2ccc(OC)cc2)cc1	.
Cc1ccc(Cc2nc3nc4c(c(=O)n3[nH]2)CCCC4)cc1	.
Cc1ccc(NC(=O)COc2ccccc2)cc1OCc1cc(=O)n2cccc(C)c2n1	+
C=CCOc1c(Cl)cc(CN2CCNC(=O)C2)cc1Cl	.
O=C(c1cc(Cn2cnc3ccccc32)[nH]n1)N1CCC1c1ccc(F)cc1 (stereo not given)	.
CCOC(=O)C1CCCN(S(=O)(=O)c2cc(N3C(=O)CCS3(=O)=O)ccc2C)C1 (stereo not given)	+
COc1ccc(OC)c(Nc2c(-c3ccc4c(c3)CCCC4)c(=O)c2=O)c1	.
Cc1ccc(NC(=O)CN2CCN(Cc3cc(C)ccc3C)S2(=O)=O)cc1	.
CC(C)c1cc(=O)n2[nH]c(CNc3cccc(C(F)(F)F)c3)nc2n1	+
O=C(CN1CCN(Cc2ccc(F)cc2)S1(=O)=O)Nc1cccc(F)c1	.
CCC(=O)Nc1nc2n(n1)C(c1ccccc1)C=C(c1ccccc1)N2 (stereo not given)	+
CCOc1ccc(N(Cc2nc3nc(C)cc(C)n3n2)C(=O)C2CCCCC2)cc1	.
